# ELG1 repair inh: inhibitors of ELG1-dependent DNA repair in HEK293T cells; HEK293T ELG1-luciferase reporter, luminescence, 16 h; DNA damage induced by 5-fluorouridine; Potency, µM (top dose mostly 46.1 µM), for the others: top-dose activity change, negative = inhibition, most hits filed as inhibitors; 2.3% of 330,000 active; note: potency is the fitted concentration of half-maximal effect; nearly all actives have a fitted effect of over 55% in size
#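 Cells (2,000 per well) received 5-fluorouridine plus test compound or DMSO and were incubated 16 hr at 37 °C, 5% CO2. Luciferase activity was read by luminescence 30 min after ONE-Glo addition; signal suppression marked inhibition of damage-induced ELG1 function.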
# TDP1 cell CPT: growth inhibition of DT40 Tdp1-/-;hTDP1 cells with camptothecin (screen for TDP1 inhibitors); chicken DT40 Tdp1-/-;hTDP1 cells + 20 nM CPT, ATP luminescence, 48 h; Potency, µM (highest dose often 46.2 µM), without a hit: top-dose activity change, negative = growth inhibition, hits mostly inhibitors; 12% of 420,000 active; AID 686979; note: potency is the fitted concentration of half-maximal effect; nearly all actives have a fitted effect of over 55% in size
#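 Chicken DT40 Tdp1-/- cells complemented with human TDP1, 400 cells/well, exposed to compounds plus 20 nM camptothecin for at least 48 h at 37 C; viability read as ATP content by CellTiter-Glo luminescence.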
# Giardia killer: kills Giardia lamblia. Giardia lamblia trophozoite viability. activity change, % at 7.66 µM, hits read low. 0.15% of 340,000 active. AID 540267; in the data active = activity change below about -80%; inconclusive = between about -30% and that limit;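 note: parasites exposed to compound for two days anaerobically before the ATP read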
#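 Anaerobic 48 hrs incubation at 37 deg C of 100 trophozoites/well with test compounds; ATPLite 1-Step luminescence, 15-30 min RT, reports cellular ATP as viability.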
# TDP1 cell noCPT: qHTS for Inhibitors of human tyrosyl-DNA phosphodiesterase 1 (TDP1): qHTS in cells in absence of CPT | 15% of 420,000 active | DT40 Tdp1-/- hTDP1 cells, no CPT, ATP luminescence, 48 h | Potency, µM (titrated, usually from 46.2 µM), inactives show at the highest dose activity change, negative = growth inhibition, usual class: inhibitors; note: potency is the fitted concentration of half-maximal effect; nearly all actives have a fitted effect of over 55% in size
#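 Growth kinetics read by CellTiter-Glo luminescence after ≥48 hr at 37 °C. Cells: DT40 Tdp1-/- stably carrying human TDP1, 400 per well, compound exposure in the absence of CPT (DMSO vehicle).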
# TDP1 block: inhibitors of human tyrosyl-DNA phosphodiesterase TDP1. Q9NUW8. recombinant TDP1, AlphaScreen DNA substrate cleavage. Potency, µM (doses to about 130 µM), for the others: top-dose activity change, negative = inhibition, hits mostly inhibitors. 0.28% of 350,000 active. AID 485290; note: potency is the fitted concentration of half-maximal effect; nearly all actives have a fitted effect of over 40% in size
# Target sequence (Q9NUW8 whole entry, looked up): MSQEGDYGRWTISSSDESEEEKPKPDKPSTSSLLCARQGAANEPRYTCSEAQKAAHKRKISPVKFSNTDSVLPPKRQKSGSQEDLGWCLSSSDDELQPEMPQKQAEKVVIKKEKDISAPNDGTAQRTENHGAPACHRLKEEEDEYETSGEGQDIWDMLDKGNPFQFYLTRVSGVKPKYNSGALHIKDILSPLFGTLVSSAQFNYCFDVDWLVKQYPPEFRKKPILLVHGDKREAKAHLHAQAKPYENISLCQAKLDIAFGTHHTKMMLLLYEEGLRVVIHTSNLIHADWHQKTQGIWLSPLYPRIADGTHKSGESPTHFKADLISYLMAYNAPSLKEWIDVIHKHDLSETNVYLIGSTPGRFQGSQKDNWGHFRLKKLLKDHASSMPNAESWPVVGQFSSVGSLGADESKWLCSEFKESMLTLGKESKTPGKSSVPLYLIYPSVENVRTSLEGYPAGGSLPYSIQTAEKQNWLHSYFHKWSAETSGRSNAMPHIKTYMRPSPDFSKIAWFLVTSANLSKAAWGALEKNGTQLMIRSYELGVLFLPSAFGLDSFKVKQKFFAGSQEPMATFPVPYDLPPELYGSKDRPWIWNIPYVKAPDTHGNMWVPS
#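 Signal: AlphaScreen proximity between streptavidin donor and anti-FITC acceptor beads on intact substrate. Reaction: Tdp1 1 nM, substrate 15 nM final, 5 min RT after 15 min compound preincubation.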
# IL1B secr inh: blocks inflammasome-driven IL-1 beta release | THP-1 LPS/ATP IL-1B secretion, AlphaLISA, 16 h; stronger effect = lower value | activity change, % at 57.5 µM | 4.7% of 360,000 active | AID 743279; in the data active = activity change below about -50%; inconclusive = mostly about -30% to -49%
#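 Secreted IL-1B measured by AlphaLISA bead assay after 16 h compound exposure of THP-1 cells; compounds (final up to 57.5 uM) added 1 h before LPS (250 ng/mL) and ATP (1.25 mM) stimulation; lower signal means less secretion.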
# * marks the source's active call; other numbers are inactive results; ? = inconclusive; · = no result given. Hits are enriched below; roughly 19% of the tested compounds scored in any of these assays. Unless noted, calls come from the whole dose curve; as a rule, active = well fitted curve in the direction sought with a large enough effect; inconclusive = small, poorly fitted or top-dose-only effect, or another doubt; inactive = no such curve, though single readings can be large; an effect the other way counts as inactive or inconclusive. % is set by controls: 0 for no effect and ±100 for the full control effect.
SMILES,ELG1 repair inh,TDP1 cell CPT,Giardia killer,TDP1 cell noCPT,TDP1 block,IL1B secr inh
COC(=O)C1=C(C)NC(C)=C(C(=O)OCCCN2CCC(c3ccccc3)(c3ccccc3)CC2)C1c1cccc([N+](=O)[O-])c1 (stereo not given),·,18µM*,·,11µM*,21%,·
CC1(C(=O)NS(=O)(=O)C2CC2)CCCN(C(=O)COc2ccccc2)C1 (stereo not given),·,?,·,?,·,40
CSc1ccc(CN(C)C(=O)C(Cc2ccccc2)NC(=O)c2ccccc2)cc1 (stereo not given),?,?,21,?,5%,8
Cc1cc(C)cc(NC(=O)C2CCN(C(=O)c3cccs3)CC2)c1,6%,?,8,-7%,7%,0
Cn1ncc2c(N3CCN(c4ccc(F)cc4)CC3)ncnc21,·,?,·,18µM*,10%,·
CC(=O)Nc1ccc(C=NNc2nnc(NN=Cc3ccc(NC(C)=O)cc3)c3ccccc23)cc1,·,2.9µM*,25,4.1µM*,·,0
O=C(Nc1ccc(N2CCCC2)c(Cl)c1)c1ccccc1F,·,-27%,·,?,·,-50*
CCOCCCNC1=C(Cl)C(=O)c2ccccc2C1=O,-24%,5.8µM*,11,6.5µM*,11%,33
COc1ccc(C(=O)NCC(=O)Nc2cccc(S(=O)(=O)NCc3ccco3)c2)cc1OC,-3%,1%,-8,9%,6%,86
CC(=O)Nc1cccc(C(=O)/C=C/c2ccco2)c1,?,?,9,?,-12%,-71*
O=C(NC1CCCCC1)C(c1ccccc1)N(Cc1cccnc1)C(=O)c1csnn1 (stereo not given),-5%,4%,-6,4%,0%,10
Cc1cc(NCc2ccccn2)nc2ccccc12,?,-15%,10,-15%,5%,13
COc1ccc(CNC(=O)C2CCCN(c3ncnc4c3nc3n4CCCCC3)C2)cc1 (stereo not given),-21%,18µM*,-6,?,6%,70
COc1cccc(CNC(=O)CCCn2c(=O)c3cccn3c3ccc(F)cc32)c1OC,·,12µM*,·,8.2µM*,-3%,·
CCCCSCCCNC(=O)c1ccc2c(c1)N(CC)C(=O)c1ccccc1S2=O (stereo not given),-16%,18µM*,-6,?,·,-12
COc1ccc(OC)c(-c2cc(C(=O)Nc3c(C)nn(Cc4ccc(Cl)cc4)c3C)no2)c1,?,?,-11,21µM*,2%,-63*
COc1ccc(C2CC(c3ccccc3)=NN2C(=O)COC(=O)c2cnc(Cl)c(Cl)c2)cc1 (stereo not given),?,21µM*,-29,?,3%,0
COc1ccc(OC)c(/C=C/c2cc3ccccc3cn2)c1,·,5µM*,·,5µM*,·,·
COc1ccc2cc(C(=O)C3CCCN(Cc4ccccn4)C3)ccc2c1 (stereo not given),-13%,?,13,18µM*,0%,-27
Cc1cc(C(=O)NNC(=O)CCCOc2ccccc2)c(C)o1,26%,8%,-2,1%,4%,12
Cc1ccc(SCCC(=O)OC(C(=O)NC(N)=O)C(C)C)cc1 (stereo not given),12%,16µM*,-10,16µM*,-3%,23
O=C(CCCn1c(=O)c2cccn2c2ccc(F)cc21)NCc1ccc(Cl)cc1,·,?,·,21µM*,-3%,·
NC(=NC(=O)c1ccccc1)N1N=CCC1c1ccccc1 (stereo not given),4%,-7%,-11,-16%,-6%,12
O=c1c2ccccc2[nH]c2ccc(F)cc12,?,21µM*,5,9.2µM*,3%,-22
CCOC(=O)[C@]12CCCC=C1N(CCc1ccc(OC)c(OC)c1)C(=O)[C@H](CC(=O)N1CCN(C(=O)C3CC3)CC1)C2,·,-10%,·,-14%,·,19
O=C1N[C@@H](Cc2ccccc2)C(=O)N2[C@H]1C[C@]1(Br)c3ccccc3N(S(=O)(=O)c3ccc(F)cc3)[C@H]21,·,18µM*,20,?,·,-2
